Only some compounds are listed: those with a hit (about 2% of all), similar ones and a draw of the others.
CHT allo act – human CHT allosteric activation | Q9GZV3 | CHT-expressing cells, membrane potential dye, choline EC20; stronger effect = higher value; LV-AA mutant CHT in HEK293 cells | B-score at 10 µM | 310,000 compounds, 0.49% hits | AID 488977;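 active = initial fluorescence not abnormally high and integrated response B-score, plate-corrected, over 3 SD above library mean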
Target sequence (Q9GZV3 whole entry, looked up): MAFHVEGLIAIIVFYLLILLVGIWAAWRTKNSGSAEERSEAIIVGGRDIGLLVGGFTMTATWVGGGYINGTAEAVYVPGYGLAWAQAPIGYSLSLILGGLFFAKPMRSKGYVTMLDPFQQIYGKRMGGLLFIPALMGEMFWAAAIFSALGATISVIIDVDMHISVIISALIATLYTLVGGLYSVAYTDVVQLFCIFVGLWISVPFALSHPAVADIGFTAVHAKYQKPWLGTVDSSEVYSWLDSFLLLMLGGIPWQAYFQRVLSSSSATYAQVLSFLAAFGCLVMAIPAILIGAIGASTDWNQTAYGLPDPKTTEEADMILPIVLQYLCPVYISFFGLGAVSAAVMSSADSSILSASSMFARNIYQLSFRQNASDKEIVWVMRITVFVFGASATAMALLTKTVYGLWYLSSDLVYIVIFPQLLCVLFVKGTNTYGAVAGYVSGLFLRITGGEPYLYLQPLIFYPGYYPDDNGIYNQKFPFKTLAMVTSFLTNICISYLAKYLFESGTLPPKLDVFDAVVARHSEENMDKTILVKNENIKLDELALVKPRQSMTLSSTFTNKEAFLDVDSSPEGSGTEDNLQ
Kir21 block – blocks the mouse Kir2.1 inward-rectifier potassium channel. P35561. HEK293-Kir2.1, FluxOR thallium flux fluorescence; stronger effect = lower value. B-score at 10 µM. 310,000 compounds, 0.85% hits. AID 1672;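 active = fluorescence ratio B-score at or below minus 3 SD of library scores, with starting-brightness B-score within 2 SD, cut at about -4.2 in these data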;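 note: channel flux triggered by added potassium and thallium sulfate stimulus; B-score of peak minus minimum fluorescence over baseline after thallium stimulus; more negative B-score means stronger Kir2.1 block with less thallium influx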
TAG inh – reduces triacylglycerol accumulation in H9c2 cells | inhibition, % at 12.5 µM | Nile Red lipid (TAG) fluorescence; cells loaded with 200 µM oleic acid | 230,000 compounds, 0.66% hits | AID 651582;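 active = pattern-corrected inhibition of lipid staining of at least 50% with the nuclear-stain viability signal not falling by more than 50%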
CHT inh – human CHT choline transport inhibition | Q9GZV3 | B-score at 10 µM | CHT-expressing cells, membrane potential dye, choline response; stronger effect = lower value | 310,000 compounds, 0.86% hits | AID 488975;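 active = B-score over 3 SD under the library average, and starting fluorescence ratio not unusually high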;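 note: choline stimulus applied at its EC90 after an EC20 pre-addition; B-score computed on integrated fluorescence ratio after choline addition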
CHT act confirm – human CHT activation, confirmatory screen | 2,500 compounds, 91% hits | activation, % at 10 µM | shares compounds with CHT allo act | CHT-expressing cells, membrane potential dye fluorescence (FDSS); % of choline EC20–EC90 response window; HEK293 expressing CHT LV-AA mutant; choline added at its EC20;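 active = primary screen active, with duplicate mean activation above negative control mean plus 3 SD, cut at about 11% in these data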
HEK293 MP dye – CHT activator counter-screen hit in parental HEK293 cells; shares compounds with CHT allo act; membrane potential dye fluorescence (FDSS); measured after EC20 choline addition; ratio readout change at 10 µM, hits read low; 2,500 compounds, 62% hits;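 active = duplicate-averaged ratio beyond 3 SD from buffer wells, up or down, though filed actives are nearly all decreases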
Of the large screens only hits and unclear results are named; the others gave an inactive call (follow-up assays come after a bar, where shown).

COCCCNC(=O)/C(C#N)=C/c1c(N2CCN(C)CC2)nc2c(C)cccn2c1=O	CHT allo act 6.9 (no result: TAG inh) | CHT act confirm 52 | HEK293 MP dye -56
CCCC(=O)N/C(N)=N/c1nc(C)c2ccccc2n1	none | CHT act confirm 35.9 | HEK293 MP dye -46
OCc1ccccc1OCCCOc1cccc2cccnc12	none
Cc1ccc(-n2c(C)cc(/C=N/NC(N)=S)c2C)cc1	CHT allo act 14 (no result: TAG inh) | CHT act confirm 33 | HEK293 MP dye inactive
O=C(Cc1ccc(S(=O)(=O)N2CCOCC2)s1)N1CCN(S(=O)(=O)c2ccc(Cl)cc2)CC1	none (no result: CHT allo act, Kir21 block, CHT inh)
Cn1c2ccc(F)cc2c2ncn(CCCN(CCO)CCO)c(=O)c21	none (no result: TAG inh) | CHT act confirm 49.6 | HEK293 MP dye -40.9
O=C(CCCN1CCC(O)(c2ccc(Br)cc2)CC1)c1ccc(F)cc1	none (no result: Kir21 block) | CHT act confirm 60.1 | HEK293 MP dye inactive
CCOC(=O)C1(CC2CC2)CCN(Cc2cn[nH]c2-c2cccc(F)c2)CC1	none (no result: TAG inh) | CHT act confirm 22.4 | HEK293 MP dye inactive
Cc1cc(C)n2c(Nc3ccc4c(c3)OCCO4)c(-c3ccccc3)nc2n1	CHT allo act 11 | CHT act confirm 14 | HEK293 MP dye -34
COc1ccc(CNCCC(c2ccc(OC)cc2)c2ccccc2OC)cc1 (configuration not stated)	CHT allo act 7.8, Kir21 block -11 (no result: TAG inh) | CHT act confirm 17 | HEK293 MP dye inactive
COc1cccc(CNS(=O)(=O)c2c(C(=O)N3CCCC3)c(C)n(C)c2C)c1	none (no result: TAG inh)
CCOC(=O)C1C(C)N=C2SCC(=O)N2C1c1cccc(Br)c1 (configuration not stated)	none | CHT act confirm inactive | HEK293 MP dye inactive
O=C(COC(=O)c1cc[n+]([O-])cc1)Nc1ccc(Cl)cc1[N+](=O)[O-]	none | CHT act confirm 20 | HEK293 MP dye -44
FC(F)(F)c1ccc(Cl)c(-n2c(Cc3cccs3)n[nH]c2=S)c1	none
COc1ccc([C@H]2/C=C\CN(C(=O)CC(C)(C)C)[C@@H](C)C(=O)N2Cc2ccc(F)cc2)cc1	CHT allo act 9.03 | CHT act confirm 24.7 | HEK293 MP dye inactive
COc1ccc(-n2c(-c3ccc(Br)cc3)c[n+]3c2CCc2ccccc2-3)cc1	Kir21 block -5.9 | CHT act confirm 91 | HEK293 MP dye -29
O=C(CCSc1ccc(Br)cc1)c1ccc(O)cc1	none (no result: TAG inh)
CCOc1ccc(CCNC(=O)COC(=O)c2cc(S(=O)(=O)N3CCOCC3)ccc2F)cc1OCC	none
Cc1ccnc2nc(C(=O)NC3=NCCS3)nn12	none
Cc1cccn2cc(-c3ccccc3)nc12	none
COC(=O)c1cc(S(=O)(=O)NCCc2cccc(C)c2)cn1C	none (no result: TAG inh)
O=[N+]([O-])c1c(Nc2ccccc2O)ccc2nonc12	none
CCOCCCNc1ncnc2c1[nH]c1ccccc12	none
Cc1cc(OCC(=O)NCCCN2CCOCC2)c2c(C)cc(=O)oc2c1	CHT allo act 6.52 (no result: TAG inh) | CHT act confirm 60.2 | HEK293 MP dye -52.5
CCOC(=O)/C(C#N)=C/c1c(N2CCN(C)CC2)nc2c(C)cccn2c1=O	none (no result: TAG inh) | CHT act confirm 46 | HEK293 MP dye -48
O=C(c1cc(F)c(F)cc1Cl)N1CCN(CCc2ccccc2)CC1	none (no result: TAG inh)
CNC(=S)N/N=C/c1cc(C)n(-c2ccc(Cl)c(Cl)c2)c1C	CHT allo act 9.3 (no result: TAG inh) | CHT act confirm inactive | HEK293 MP dye inactive
Cc1nn(-c2ccccc2)c(N)c1Sc1ccc([N+](=O)[O-])cc1	CHT allo act 6.9 (no result: TAG inh) | CHT act confirm 36 | HEK293 MP dye inactive
CNC(=S)N(Cc1ccc(OC)cc1)C1CC(=O)N(c2ccc(Cl)cc2)C1=O (configuration not stated)	none
CN1CCc2c(n(CC(O)CN(CCO)CCO)c3ccccc23)C1=O (configuration not stated)	none (no result: TAG inh)
COc1cccc(/C=C/c2ccccn2)c1O	none
COc1ccccc1CN(C)CC(=O)Nc1ccccc1-c1ccccc1	none
COc1ccc(OC)c2c(C)cc(NCCN3CCOCC3)nc12	CHT allo act 9.2 (no result: TAG inh) | CHT act confirm 65 | HEK293 MP dye -60
N#Cc1c(N)oc(-c2ccco2)c1-c1ccco1	CHT allo act 8.2 (no result: TAG inh) | CHT act confirm 10 | HEK293 MP dye inactive
C(=N\n1cnnc1)/c1ccc2ncccc2c1	CHT allo act 8 (no result: TAG inh) | CHT act confirm 67 | HEK293 MP dye -80
Cc1ccccc1-c1nc(CN2CCC(C(=O)NCCCN3CCOCC3)CC2)c(C)o1	none (no result: TAG inh) | CHT act confirm 40.1 | HEK293 MP dye -25.9
COc1ccc(NC(=O)CSCc2cc(=O)n3ccsc3n2)cc1	none (no result: TAG inh)
Cc1ccnc2nc(C(=O)Nc3ccc(S(=O)(=O)N4CCCC4)cc3)nn12	CHT allo act 9.9 | CHT act confirm 27 | HEK293 MP dye -21
COC(=O)CCC(=O)Nc1sc2c(c1C#N)CCCC2	CHT allo act 9.2 (no result: Kir21 block) | CHT act confirm 25 | HEK293 MP dye inactive
Cc1ccc(S(=O)(=O)NCCC(=O)Nc2ncccc2O)cc1C	none
CCOc1cc(CNCCSc2nnnn2C)cc(Br)c1OCc1ccccc1	CHT allo act 7 | CHT act confirm 15 | HEK293 MP dye inactive
COc1ccc(/C=C2\SC(=S)N(CC(=O)OCC(=O)Nc3cc(Cl)cc(Cl)c3)C2=O)cc1	none
Cc1ccc(NC2CCCN(C(=O)C3CCCCC3)C2)cc1C (configuration not stated)	none
CCOc1ccc(-c2csc(NNC3=NCCCCC3)n2)cc1	none (no result: TAG inh)
Cc1ccccc1OCC(=O)NCCCNC(=O)c1ccccn1	none (no result: TAG inh)
CC(=O)Nc1ccc(SCC(=O)N(C)CC(=O)Nc2ccccc2Cl)cc1	none (no result: CHT allo act, Kir21 block, CHT inh)
C[C@@H]1CN([C@H](C)CO)C(=O)CCCn2cc(nn2)CO[C@H]1CN(C)C(=O)Nc1ccccc1F	none (no result: CHT allo act, Kir21 block, CHT inh)
CN1C(=O)CS/C1=N\NC(=O)COc1cccc2cccnc12	CHT allo act 6.6 (no result: TAG inh) | CHT act confirm 48 | HEK293 MP dye -56
O=C(CS(=O)(=O)c1cn(Cc2ccc(Cl)cc2)c2ccccc12)N1CCCC1	none
N#CC1(Cc2ccc([N+](=O)[O-])cc2)c2ccccc2C=CN1C(=O)c1ccccc1 (configuration not stated)	none | CHT act confirm 27 | HEK293 MP dye inactive
COCCCN1C(=O)C(=O)/C(=C(/O)c2ccccc2)C1c1ccc(N(C)C)cc1 (configuration not stated)	none (no result: TAG inh)
Cc1cc[n+]2cc(-c3cccc([N+](=O)[O-])c3)c(-c3cccc([N+](=O)[O-])c3)cc2c1	CHT allo act 7 (no result: TAG inh) | CHT act confirm 65 | HEK293 MP dye -84
CCC(=O)c1ccc2c(c1)N(CCCN(C)C)c1ccccc1S2	CHT allo act 9.09 | CHT act confirm 28.6 | HEK293 MP dye -44.5
COc1ccc(NC(=O)C(=O)NCCN2CCN(C(=O)c3cccc(Br)c3)CC2)cc1	none
Cc1cccc(C)c1NC(=O)CN(C)S(=O)(=O)c1ccc(-c2ccc(=O)[nH]n2)s1	none (no result: TAG inh)
